log2 fold change data for 15 targets are collected here from the supplement of paper PMC10849652.

Targets with a hit are over-represented here; the source holds about 7,900 in all. About 0.6% of all pairs of compound and target were hits. Unmarked numbers belong to inactive results.

Chain of UniProt Q15008 (Q15008 whole entry, looked up): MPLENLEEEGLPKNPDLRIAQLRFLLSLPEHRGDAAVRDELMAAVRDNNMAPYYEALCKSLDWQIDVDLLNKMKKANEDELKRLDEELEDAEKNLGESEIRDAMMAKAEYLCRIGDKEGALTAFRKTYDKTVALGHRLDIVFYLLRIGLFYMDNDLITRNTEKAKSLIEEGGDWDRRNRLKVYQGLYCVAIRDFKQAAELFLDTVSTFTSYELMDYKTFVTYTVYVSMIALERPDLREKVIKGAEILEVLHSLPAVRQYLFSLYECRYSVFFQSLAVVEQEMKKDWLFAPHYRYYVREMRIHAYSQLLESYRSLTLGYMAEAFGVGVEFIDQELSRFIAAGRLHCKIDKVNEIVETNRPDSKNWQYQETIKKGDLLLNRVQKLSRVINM
Chain of UniProt Q504Q3 (Q504Q3 whole entry, looked up): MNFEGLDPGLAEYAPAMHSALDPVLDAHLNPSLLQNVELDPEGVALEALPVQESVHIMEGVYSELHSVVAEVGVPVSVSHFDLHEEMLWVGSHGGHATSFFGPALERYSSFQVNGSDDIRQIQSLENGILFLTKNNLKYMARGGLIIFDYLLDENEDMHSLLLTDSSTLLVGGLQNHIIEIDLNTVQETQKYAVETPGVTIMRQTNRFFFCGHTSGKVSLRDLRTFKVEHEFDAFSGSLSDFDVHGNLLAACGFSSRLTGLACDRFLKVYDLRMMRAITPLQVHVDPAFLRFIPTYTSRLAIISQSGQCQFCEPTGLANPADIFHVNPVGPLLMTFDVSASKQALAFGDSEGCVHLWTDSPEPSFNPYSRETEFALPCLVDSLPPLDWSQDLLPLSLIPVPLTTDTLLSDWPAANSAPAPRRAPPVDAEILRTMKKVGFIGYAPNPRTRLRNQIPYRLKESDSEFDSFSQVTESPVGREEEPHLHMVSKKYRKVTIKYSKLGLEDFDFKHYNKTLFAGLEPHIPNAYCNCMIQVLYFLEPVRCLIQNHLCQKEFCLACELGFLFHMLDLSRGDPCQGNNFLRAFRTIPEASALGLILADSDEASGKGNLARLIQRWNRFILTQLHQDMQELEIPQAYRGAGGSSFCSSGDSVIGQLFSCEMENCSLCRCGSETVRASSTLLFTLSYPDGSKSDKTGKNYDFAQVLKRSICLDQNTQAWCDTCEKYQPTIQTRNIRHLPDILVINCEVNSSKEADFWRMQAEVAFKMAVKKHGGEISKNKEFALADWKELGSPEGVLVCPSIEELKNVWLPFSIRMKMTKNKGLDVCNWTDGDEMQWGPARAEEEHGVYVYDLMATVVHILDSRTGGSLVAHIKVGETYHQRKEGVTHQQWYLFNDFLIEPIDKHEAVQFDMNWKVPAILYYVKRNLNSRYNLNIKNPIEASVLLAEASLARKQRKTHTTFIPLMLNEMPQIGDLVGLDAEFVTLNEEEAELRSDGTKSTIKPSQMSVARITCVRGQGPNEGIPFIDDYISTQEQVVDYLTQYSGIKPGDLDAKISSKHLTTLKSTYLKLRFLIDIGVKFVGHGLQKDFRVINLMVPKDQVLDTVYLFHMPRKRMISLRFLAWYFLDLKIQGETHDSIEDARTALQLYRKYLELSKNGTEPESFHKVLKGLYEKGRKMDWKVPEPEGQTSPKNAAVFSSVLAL
Chain of UniProt Q9Y5K3 (Q9Y5K3 whole entry, looked up): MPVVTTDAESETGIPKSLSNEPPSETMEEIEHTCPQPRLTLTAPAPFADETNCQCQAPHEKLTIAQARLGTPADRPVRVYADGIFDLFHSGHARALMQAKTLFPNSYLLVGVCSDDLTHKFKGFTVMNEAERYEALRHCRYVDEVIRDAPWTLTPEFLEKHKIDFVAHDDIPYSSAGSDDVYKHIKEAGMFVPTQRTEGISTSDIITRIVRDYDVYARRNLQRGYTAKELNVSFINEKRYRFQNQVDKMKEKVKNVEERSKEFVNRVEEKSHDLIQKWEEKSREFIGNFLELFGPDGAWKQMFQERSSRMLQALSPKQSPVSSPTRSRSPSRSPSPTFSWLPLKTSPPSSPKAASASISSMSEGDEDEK
Chain of UniProt P35998 (P35998 whole entry, looked up): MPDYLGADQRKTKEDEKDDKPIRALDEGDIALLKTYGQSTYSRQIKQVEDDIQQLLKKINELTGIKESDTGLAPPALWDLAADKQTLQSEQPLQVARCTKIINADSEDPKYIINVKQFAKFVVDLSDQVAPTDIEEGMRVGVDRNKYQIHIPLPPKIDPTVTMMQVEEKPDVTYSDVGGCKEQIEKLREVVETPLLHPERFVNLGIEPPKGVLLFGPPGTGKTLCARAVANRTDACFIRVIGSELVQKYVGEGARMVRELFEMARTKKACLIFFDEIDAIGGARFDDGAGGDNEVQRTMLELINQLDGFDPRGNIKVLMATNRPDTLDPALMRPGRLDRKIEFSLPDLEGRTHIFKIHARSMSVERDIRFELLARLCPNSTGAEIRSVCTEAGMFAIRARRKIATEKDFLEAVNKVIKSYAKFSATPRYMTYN
Chain of UniProt O00232 (O00232 whole entry, looked up): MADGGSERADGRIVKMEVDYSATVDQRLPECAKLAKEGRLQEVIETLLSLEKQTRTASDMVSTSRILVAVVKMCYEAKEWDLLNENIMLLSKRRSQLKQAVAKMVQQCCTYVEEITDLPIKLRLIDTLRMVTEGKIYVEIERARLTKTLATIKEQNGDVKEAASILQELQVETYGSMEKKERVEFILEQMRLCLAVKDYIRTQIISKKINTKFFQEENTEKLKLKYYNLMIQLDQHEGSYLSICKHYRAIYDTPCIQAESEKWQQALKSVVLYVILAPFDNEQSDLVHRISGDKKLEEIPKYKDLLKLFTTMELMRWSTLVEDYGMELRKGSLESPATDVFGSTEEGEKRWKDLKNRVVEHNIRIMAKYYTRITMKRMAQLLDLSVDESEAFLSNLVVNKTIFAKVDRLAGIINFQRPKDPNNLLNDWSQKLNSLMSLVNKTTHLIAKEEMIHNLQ
Chain of UniProt P49642 (P49642 whole entry, looked up): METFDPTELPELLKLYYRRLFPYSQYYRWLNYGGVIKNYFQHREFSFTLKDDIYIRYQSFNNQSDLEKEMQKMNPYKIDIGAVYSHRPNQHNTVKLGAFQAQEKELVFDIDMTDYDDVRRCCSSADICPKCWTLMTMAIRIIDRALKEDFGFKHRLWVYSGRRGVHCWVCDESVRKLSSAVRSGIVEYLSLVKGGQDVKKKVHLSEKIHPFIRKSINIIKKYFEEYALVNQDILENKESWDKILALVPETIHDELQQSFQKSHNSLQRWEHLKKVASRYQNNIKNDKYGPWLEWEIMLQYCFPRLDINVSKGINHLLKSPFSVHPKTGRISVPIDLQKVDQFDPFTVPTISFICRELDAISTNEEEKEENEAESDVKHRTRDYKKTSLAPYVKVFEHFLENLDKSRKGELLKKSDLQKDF
Chain of UniProt Q15366 (Q15366 whole entry, looked up): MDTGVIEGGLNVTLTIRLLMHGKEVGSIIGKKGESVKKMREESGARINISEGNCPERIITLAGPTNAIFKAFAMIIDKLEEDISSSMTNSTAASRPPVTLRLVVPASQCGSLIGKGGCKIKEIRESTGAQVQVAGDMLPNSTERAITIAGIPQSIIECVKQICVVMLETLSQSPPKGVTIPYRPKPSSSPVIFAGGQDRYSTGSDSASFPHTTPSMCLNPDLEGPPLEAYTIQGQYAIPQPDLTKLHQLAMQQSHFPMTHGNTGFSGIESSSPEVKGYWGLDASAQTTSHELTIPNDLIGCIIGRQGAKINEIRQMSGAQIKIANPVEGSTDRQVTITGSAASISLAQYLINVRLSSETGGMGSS
Chain of UniProt Q15111 (Q15111 whole entry, looked up): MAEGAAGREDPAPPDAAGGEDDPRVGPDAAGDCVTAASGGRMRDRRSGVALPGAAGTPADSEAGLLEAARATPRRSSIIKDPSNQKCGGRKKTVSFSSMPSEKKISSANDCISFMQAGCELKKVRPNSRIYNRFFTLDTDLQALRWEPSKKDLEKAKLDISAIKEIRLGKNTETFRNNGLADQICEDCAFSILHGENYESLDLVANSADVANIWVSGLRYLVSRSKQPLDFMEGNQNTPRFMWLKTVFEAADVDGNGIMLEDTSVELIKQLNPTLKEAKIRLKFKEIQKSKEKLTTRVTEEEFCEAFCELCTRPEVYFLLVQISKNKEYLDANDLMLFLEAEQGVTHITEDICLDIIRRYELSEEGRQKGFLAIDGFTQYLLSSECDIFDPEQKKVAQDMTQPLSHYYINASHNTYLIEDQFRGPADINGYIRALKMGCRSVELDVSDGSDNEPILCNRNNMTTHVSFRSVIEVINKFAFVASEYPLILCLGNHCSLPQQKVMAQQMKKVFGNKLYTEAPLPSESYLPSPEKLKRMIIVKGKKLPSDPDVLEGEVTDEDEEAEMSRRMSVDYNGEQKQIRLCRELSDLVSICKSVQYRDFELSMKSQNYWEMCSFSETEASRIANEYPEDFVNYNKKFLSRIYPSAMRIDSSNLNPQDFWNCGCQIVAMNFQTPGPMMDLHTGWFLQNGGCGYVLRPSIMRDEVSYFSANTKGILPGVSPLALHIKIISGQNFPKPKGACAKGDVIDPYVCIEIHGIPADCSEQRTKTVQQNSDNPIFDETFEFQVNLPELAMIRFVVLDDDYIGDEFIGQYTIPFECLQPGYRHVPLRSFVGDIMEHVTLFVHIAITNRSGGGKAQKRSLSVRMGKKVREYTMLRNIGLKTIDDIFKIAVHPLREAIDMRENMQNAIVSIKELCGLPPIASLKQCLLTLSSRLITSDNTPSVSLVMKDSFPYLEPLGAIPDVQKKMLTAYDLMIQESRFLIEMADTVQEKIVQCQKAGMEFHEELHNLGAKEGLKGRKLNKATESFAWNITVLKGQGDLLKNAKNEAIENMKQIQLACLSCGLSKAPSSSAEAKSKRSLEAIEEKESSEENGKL

Compound in this test: c1cn2cc(-c3ccc4cn[nH]c4c3)nc(Nc3ccc(N4CCOCC4)cc3)c2n1 [entospletinib]
The experiment in a line: log2 fold change, soluble protein after heating vs DMSO (PISA); higher = thermal stabilisation; K562 cells, 10 uM, 30 min; active = over 0.2 and 3.5 SD of the protein, either way, in both replicates (recomputed). Summed up: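 K562 cells at 2×10^6 cells/mL were treated with 10 μM compound for 30 min. Aliquots were heated for 3 min across 48°C-58°C, pooled, and extracted in PBS with 0.5% NP-40 at 4°C; soluble protein was the supernatant after 21,000xg for 90 min. Soluble protein was quantified by TMTpro 16plex LC-MS/MS with channel sums equalised, and reported as log2 fold change in thermal stability against DMSO controls, with values from duplicates.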
For the target POM121 (UniProt Q96HA1), the log2 fold change was -0.051.

In the case of PCBP2 isoform 3 (UniProt Q15366), the log2 fold change is 0.009.

Consider PAN2 (UniProt Q504Q3), for which the log2 fold change was -0.151.

Consider PLCL1 (UniProt Q15111), for which the log2 fold change was -0.099.

With PSMD6 (UniProt Q15008), the log2 fold change is 0.058.

Consider POMK (UniProt Q9H5K3), for which the log2 fold change is -0.293 (active).

On to PRIM1 (UniProt P49642), for which the log2 fold change is 0.062.

Take PDCD2L (UniProt Q9BRP1): the log2 fold change was -0.012.

Take PSMD1 (UniProt Q99460): the log2 fold change was -0.012.

As for PSMC2 (UniProt P35998), the log2 fold change was 0.02.

Consider PCYT1B (UniProt Q9Y5K3), for which the log2 fold change is 0.057.

For the target PRUNE1 (UniProt Q86TP1), the log2 fold change is 0.029.

For the target PBK (UniProt Q96KB5), the log2 fold change is 0.109.

Consider PSMD12 (UniProt O00232), for which the log2 fold change was 0.032.

Take PPM1G (UniProt O15355): the log2 fold change is 0.094.
